# The full data set covers some 8,800 targets. This sample favours those with a hit. About 0.5% of all pairs of compound and target were hits. A number with no mark means an inactive call.
# Experiments:
# Test in all cases: log2 fold change, soluble protein after heating vs DMSO (PISA); higher = thermal stabilisation; K562 lysate, 10 uM; active = over 0.2 and 3.5 SD of the protein, either way, in both replicates (recomputed)
# [1] = compound: C=CC(=O)N1CCC[C@@H](n2nc(-c3ccc(Oc4ccccc4)cc3)c3c(N)ncnc32)C1 [ibrutinib]
# Outline: (§1)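 Following dounce homogenisation of K562 pellets in PBS pH 7.4 with 1 mM MgCl2, crude extract at 1 mg/mL protein was incubated for 30 min with 10 μM compound. Aliquots were then heated for 3 min over 48°C-58°C and pooled, NP-40 was added to 0.5% at 4°C, and soluble protein was recovered as the supernatant at 21,000xg for 90 min. Channel-sum-equalised TMTpro 16plex LC-MS/MS quantified this protein. Each value, from duplicates, is a log-two fold change in thermal stability relative to solvent controls.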
# [2] = compound: CC(=O)c1cnc2ccc(-c3cc(Cl)c(O)c(Cl)c3)nc2c1N[C@H]1CC[C@H](CN(C)C)CC1
# Outline: as §1
# [3] = compound: CC(C)(C)Cn1c(N)nc2ccc(-c3[nH]c(C(C)(C)C)nc3-c3ccc(F)cc3)nc21 [ralimetinib]
# Outline: as §1
# [4] = compound: CC(C)(O)CC(=O)NCCn1ccc2ncnc(Nc3ccc(Oc4cccc(C(F)(F)F)c4)c(Cl)c3)c21
# Outline: as §1
# [5] = compound: CC(C)C1=C2N=C(C=C(N2N=C1)NCC3=CC=CC=C3)NCCCCCCN
# Outline: as §1
# [6] = compound: CC1=C(C(CC(=O)N1)C2=CC=C(C=C2)C(F)(F)F)C(=O)NC3=C(C=C4C(=C3)C=NN4)F
# Outline: as §1
# [7] = compound: CC1=C(C2=C(C=C1)C(=O)C3=CC=CC=C3N2CCCN)C
# Outline: as §1
# [8] = compound: CC1=C(C=C(C=C1)NC(=O)C2=CC(=CC=C2)C(C)(C)C#N)NC3=CC4=C(C=C3)N=CN(C4=O)C
# Outline: as §1
# [9] = compound: CC1=C(C=C(C=C1)NC(=O)C2=CC(=CC=C2)N(C)C)NC(=O)C3=CC=C(C=C3)O
# Outline: as §1
# [10] = compound: CC1=CC=C(C=C1)SC2=C3C=C(SC3=CN=C2)C(=O)N
# Outline: as §1
# [11] = compound: CCCS(=O)(=O)Nc1ccc(F)c(C(=O)c2c[nH]c3ncc(-c4ccc(Cl)cc4)cc23)c1F [vemurafenib]
# Outline: as §1
# [12] = compound: CCCS(=O)(=O)Nc1ccc(F)c(C(=O)c2c[nH]c3ncc(Cl)cc23)c1F
# Outline: as §1
# [13] = compound: CCN(CCCOc1ccc2c(Nc3cc(CC(=O)Nc4cccc(F)c4)[nH]n3)ncnc2c1)CCOP(=O)(O)O [barasertib]
# Outline: as §1
# [14] = compound: CC[C@@H]1C(=O)N(C)c2cnc(Nc3ccc(C(=O)NC4CCN(C)CC4)cc3OC)nc2N1C1CCCC1
# Outline: as §1
# [15] = compound: CC[C@@H]1C(=O)N(C)c2cnc(Nc3ccc(C(=O)N[C@H]4CC[C@H](N5CCN(CC6CC6)CC5)CC4)cc3OC)nc2N1C(C)C [volasertib]
# Outline: as §1
# [16] = compound: CCn1c(C(=O)N(C2CC2)C2CC2)cc2c3c(ncn3C)c(Nc3cc(C)n(C)n3)nc21
# Outline: as §1
# [17] = compound: CCn1cc(-c2ccnc3[nH]c(-c4cccc(CN(C)C)c4)cc23)c(-c2ccc(NC(=O)N(C)C)cc2)n1
# Outline: as §1
# [18] = compound: CN1CCC(CNc2ccc3ncc(-c4cccc(OC(F)(F)F)c4)n3n2)CC1
# Outline: as §1
# [19] = compound: CN1CCN(CCOc2cc(OC3CCOCC3)c3c(Nc4c(Cl)ccc5c4OCO5)ncnc3c2)CC1 [saracatinib]
# Outline: as §1
# [20] = compound: CN1CCN(c2nc(C3=C(c4c[nH]c5ccccc45)C(=O)NC3=O)c3ccccc3n2)CC1 [sotrastaurin]
# Outline: as §1
# Chain of UniProt A8MPS7 (A8MPS7 whole entry, looked up): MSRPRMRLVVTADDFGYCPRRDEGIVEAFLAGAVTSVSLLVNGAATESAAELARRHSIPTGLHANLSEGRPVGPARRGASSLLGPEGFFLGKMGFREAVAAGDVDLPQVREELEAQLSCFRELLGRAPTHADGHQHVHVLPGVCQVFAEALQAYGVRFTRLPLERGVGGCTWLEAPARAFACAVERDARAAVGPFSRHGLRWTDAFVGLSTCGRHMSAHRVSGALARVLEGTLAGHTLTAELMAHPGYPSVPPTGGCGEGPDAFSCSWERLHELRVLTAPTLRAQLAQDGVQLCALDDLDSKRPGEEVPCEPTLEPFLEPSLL
# Chain of UniProt Q96GY0 (Q96GY0 whole entry, looked up): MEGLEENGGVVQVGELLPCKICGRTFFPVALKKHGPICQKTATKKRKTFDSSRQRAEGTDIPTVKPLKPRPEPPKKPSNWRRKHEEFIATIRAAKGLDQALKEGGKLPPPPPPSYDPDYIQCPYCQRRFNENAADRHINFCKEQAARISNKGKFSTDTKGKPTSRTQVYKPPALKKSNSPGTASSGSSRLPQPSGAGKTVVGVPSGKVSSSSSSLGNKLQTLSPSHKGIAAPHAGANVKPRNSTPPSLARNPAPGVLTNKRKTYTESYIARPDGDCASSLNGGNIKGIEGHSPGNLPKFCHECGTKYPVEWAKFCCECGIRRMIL
# Chain of UniProt Q8NI36 (Q8NI36 whole entry, looked up): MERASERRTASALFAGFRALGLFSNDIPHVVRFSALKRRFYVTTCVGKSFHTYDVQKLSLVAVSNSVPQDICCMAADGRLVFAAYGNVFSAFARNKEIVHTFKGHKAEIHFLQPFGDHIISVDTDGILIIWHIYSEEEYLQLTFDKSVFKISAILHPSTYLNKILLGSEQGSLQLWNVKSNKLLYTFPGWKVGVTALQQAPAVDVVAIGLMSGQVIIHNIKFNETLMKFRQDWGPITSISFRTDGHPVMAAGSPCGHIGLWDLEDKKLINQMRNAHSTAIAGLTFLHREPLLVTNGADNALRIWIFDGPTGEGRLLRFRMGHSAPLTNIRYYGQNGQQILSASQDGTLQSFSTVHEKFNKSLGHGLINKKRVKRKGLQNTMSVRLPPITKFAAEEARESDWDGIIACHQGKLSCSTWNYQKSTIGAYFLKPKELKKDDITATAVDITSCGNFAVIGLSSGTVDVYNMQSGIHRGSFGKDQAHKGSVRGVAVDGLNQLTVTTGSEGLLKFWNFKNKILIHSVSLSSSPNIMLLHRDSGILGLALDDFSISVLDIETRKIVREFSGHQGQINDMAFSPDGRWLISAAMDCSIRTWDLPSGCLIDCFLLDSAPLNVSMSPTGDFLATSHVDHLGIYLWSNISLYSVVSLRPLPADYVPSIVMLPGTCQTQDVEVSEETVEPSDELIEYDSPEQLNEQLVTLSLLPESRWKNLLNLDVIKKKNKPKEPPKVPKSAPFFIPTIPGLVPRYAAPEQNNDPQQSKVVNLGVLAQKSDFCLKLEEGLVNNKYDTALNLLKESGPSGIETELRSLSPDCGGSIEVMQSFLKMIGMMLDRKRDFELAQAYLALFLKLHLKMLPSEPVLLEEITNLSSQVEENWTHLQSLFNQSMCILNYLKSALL
# Chain of UniProt P26640 (P26640 whole entry, looked up): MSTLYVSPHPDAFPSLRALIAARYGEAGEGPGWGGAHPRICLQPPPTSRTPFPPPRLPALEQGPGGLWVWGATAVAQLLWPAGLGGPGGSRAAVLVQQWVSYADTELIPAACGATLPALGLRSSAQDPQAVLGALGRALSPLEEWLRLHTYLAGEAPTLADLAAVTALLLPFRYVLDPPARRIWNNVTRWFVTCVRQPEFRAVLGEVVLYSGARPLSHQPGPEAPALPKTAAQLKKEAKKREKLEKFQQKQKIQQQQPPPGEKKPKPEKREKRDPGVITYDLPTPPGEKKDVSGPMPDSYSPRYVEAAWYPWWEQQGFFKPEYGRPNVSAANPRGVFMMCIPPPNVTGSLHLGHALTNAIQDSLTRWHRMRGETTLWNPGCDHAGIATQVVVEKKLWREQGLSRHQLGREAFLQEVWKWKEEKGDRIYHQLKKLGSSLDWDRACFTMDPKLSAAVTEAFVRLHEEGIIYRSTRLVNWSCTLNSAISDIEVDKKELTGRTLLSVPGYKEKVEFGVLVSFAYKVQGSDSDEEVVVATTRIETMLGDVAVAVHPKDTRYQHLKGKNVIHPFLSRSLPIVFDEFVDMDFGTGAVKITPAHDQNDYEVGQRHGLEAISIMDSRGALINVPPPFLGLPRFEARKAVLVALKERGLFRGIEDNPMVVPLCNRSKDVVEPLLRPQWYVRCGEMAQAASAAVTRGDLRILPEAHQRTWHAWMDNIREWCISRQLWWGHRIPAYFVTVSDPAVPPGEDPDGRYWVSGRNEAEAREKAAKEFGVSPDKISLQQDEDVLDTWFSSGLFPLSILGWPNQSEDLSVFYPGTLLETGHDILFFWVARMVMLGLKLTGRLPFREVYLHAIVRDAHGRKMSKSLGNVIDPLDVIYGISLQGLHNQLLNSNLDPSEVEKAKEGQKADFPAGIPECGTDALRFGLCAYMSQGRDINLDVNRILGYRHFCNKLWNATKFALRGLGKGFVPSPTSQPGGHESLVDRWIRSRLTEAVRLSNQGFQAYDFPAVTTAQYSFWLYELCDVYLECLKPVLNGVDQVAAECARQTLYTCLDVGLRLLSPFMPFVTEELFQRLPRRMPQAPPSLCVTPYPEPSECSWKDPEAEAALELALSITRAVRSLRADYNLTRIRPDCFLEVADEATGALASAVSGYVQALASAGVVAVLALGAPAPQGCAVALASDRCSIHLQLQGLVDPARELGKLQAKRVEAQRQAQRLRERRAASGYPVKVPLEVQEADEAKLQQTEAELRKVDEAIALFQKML
# Chain of UniProt Q9UKW4 (Q9UKW4 whole entry, looked up): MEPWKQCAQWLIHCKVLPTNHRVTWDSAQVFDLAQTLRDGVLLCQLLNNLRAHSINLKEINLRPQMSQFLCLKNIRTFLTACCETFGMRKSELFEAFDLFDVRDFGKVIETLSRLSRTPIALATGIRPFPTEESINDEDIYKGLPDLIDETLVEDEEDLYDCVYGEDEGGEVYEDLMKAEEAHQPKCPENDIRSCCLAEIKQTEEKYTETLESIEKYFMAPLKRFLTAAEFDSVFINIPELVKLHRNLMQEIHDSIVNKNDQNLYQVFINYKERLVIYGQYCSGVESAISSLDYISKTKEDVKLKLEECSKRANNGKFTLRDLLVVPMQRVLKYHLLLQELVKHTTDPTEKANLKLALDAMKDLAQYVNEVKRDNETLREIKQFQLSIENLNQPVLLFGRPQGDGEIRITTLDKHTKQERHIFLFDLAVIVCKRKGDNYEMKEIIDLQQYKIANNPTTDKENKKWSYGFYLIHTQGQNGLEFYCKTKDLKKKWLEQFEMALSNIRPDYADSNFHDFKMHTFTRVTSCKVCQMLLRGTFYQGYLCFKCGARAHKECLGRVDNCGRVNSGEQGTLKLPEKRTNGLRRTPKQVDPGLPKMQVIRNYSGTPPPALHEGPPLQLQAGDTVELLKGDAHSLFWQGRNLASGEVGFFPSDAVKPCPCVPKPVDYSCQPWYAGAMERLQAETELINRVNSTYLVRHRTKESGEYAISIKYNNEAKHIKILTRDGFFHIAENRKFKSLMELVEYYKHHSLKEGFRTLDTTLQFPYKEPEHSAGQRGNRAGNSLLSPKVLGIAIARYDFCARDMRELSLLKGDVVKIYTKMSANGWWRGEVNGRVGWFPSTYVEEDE
# Chain of UniProt P50552 (P50552 whole entry, looked up): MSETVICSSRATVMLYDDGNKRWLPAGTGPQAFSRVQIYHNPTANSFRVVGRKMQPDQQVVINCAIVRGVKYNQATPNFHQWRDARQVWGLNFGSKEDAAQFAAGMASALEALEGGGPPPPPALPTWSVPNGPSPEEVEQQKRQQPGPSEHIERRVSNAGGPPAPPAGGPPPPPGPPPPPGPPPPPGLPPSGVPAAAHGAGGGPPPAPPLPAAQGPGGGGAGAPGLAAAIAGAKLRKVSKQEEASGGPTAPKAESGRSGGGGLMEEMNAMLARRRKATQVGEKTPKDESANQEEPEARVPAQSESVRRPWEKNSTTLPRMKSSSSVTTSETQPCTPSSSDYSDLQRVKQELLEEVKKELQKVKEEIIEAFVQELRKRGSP
# Chain of UniProt Q9H9H4 (Q9H9H4 whole entry, looked up): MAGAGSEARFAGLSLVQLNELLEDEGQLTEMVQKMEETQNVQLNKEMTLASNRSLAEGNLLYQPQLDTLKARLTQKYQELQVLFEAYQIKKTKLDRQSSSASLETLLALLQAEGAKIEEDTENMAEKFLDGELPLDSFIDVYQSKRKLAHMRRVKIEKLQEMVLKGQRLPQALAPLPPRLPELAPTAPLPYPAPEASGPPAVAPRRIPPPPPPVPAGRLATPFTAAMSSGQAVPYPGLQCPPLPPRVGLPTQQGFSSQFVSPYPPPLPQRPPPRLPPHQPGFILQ
# Chain of UniProt O95619 (O95619 whole entry, looked up): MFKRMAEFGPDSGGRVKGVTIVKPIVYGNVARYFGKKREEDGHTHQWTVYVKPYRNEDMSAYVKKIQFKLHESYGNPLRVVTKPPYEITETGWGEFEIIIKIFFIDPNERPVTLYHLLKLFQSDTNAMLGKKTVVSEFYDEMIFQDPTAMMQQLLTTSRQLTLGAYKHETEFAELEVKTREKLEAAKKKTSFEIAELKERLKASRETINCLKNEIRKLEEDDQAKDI
# Chain of UniProt P63027 (P63027 whole entry, looked up): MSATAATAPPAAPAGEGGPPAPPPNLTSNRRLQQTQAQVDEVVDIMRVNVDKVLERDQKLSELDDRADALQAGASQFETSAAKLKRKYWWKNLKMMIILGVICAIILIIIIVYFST
Target,log2 fold change [1],log2 fold change [2],log2 fold change [3],log2 fold change [4],log2 fold change [5],log2 fold change [6],log2 fold change [7],log2 fold change [8],log2 fold change [9],log2 fold change [10],log2 fold change [11],log2 fold change [12],log2 fold change [13],log2 fold change [14],log2 fold change [15],log2 fold change [16],log2 fold change [17],log2 fold change [18],log2 fold change [19],log2 fold change [20]
YEATS4 (UniProt O95619),0.02,0.016,0.003,0.009,0.001,0.01,-0.004,0.041,-0.035,-0.039,-0.032,0.003,0.05,0.045,-0.028,0.014,0.746 (active),0,0.031,0.022
VAV3 isoform 4 (UniProt Q9UKW4),0.068,-0.109,-0.049,-0.013,-0.028,-0.013,0.085,-0.03,-0.026,0.058,0.059,-0.004,0.049,-0.001,-0.017,-0.291,-0.512,0.177,-0.15,0.001
ZBTB33 (UniProt Q86T24),0.258,0.183,-0.058,-0.158,0.141,-0.027,0.109,0.129,0.044,0.109,0.01,-0.017,-0.199,-0.002,-0.673 (active),0,0.034,-0.008,0.033,0.015
VASP (UniProt P50552),-0.002,0.002,-0.003,-0.018,-0.009,-0.007,0.038,0.014,-0.014,0.01,-0.012,-0.011,-0.069,-0.022,-0.008,0.009,0.006,-0.009,0.007,-0.004
ZC2HC1A (UniProt Q96GY0),-0.029,-0.006,0.037,-0.056,-0.038,-0.016,-0.076,0.045,-0.003,0.006,0.13,-0.032,0.078,0.086,0.031,0.035,-0.057,0.117,-0.011,0.016
USP48 isoform 8 (UniProt Q86UV5),-0.02,-0.014,0.004,0,-0.005,0.007,-0.005,0.001,0,-0.01,-0.002,0.036,0.002,-0.013,-0.043,0.007,-0.011,-0.032,-0.004,0.031
WRNIP1 (UniProt Q96S55),0.025,0.026,0.051,0.026,0.001,0.045,0.013,-0.023,-0.003,-0.023,0.036,0.042,0.064,-0.114,-0.128,0.014,-0.026,0.03,-0.006,0.042
YDJC (UniProt A8MPS7),0.024,0.023,-0.015,-0.064,-0.028,0.052,-0.034,0.011,0.022,0.021,-0.022,0.006,0.017,0.01,-0.038,-0.063,0.012,0.055,0.024,0.008
ZNF451 (UniProt Q9Y4E5),0.004,0.019,0.02,0.007,-0.011,0.033,-0.003,-0.012,0.019,0.055,-0.013,0.02,0.019,0.066,-0.063,-0.022,-0.047,-0.048,0.039,0.002
VTN (UniProt P04004),-0.019,-0.007,0.01,-0.044,0.028,0.088,0.017,-0.011,0.155,-0.04,0.029,0.058,0.043,0.063,-0.001,0.011,-0.615 (active),0.289,0.075,-0.012
USP10 isoform 2 (UniProt Q14694),-0.038,0.001,-0.019,-0.014,-0.006,-0.025,0.018,0.003,0.018,0.008,0.021,0.013,0.002,-0.005,-0.039,0.013,-0.079,0,0.005,0.008
VPS37B (UniProt Q9H9H4),0.024,0.014,-0.055,0.009,-0.028,0,-0.008,0.019,0.012,0.028,-0.001,0.003,-0.012,0.047,-0.011,0.005,-0.018,0.04,0.048,0.01
WDR36 (UniProt Q8NI36),-0.02,-0.01,0.019,-0.004,0.03,0.048,0,0.019,0.013,0.033,0.014,0.018,0.011,-0.058,-0.022,0.034,0.012,-0.076,-0.015,0.044
VPS4A (UniProt Q9UN37),0.001,0,0.013,0.035,0,-0.035,-0.046,-0.039,0.045,0.025,0.096,-0.006,0.014,-0.063,-0.09,0.054,-0.12,-0.036,0.027,0.056
VARS (UniProt P26640),0.015,-0.003,0.042,0.018,0.032,0.006,-0.047,0.001,0.041,0.035,0.028,0.007,0.036,-0.077,-0.082,0.04,-0.014,-0.039,-0.001,0.03
VAMP2 (UniProt P63027),-0.039,-0.027,0.002,-0.006,-0.036,-0.069,-0.01,-0.048,0.047,0.035,0.002,-0.027,0.012,-0.286 (active),0.009,0.02,0.057,0.091,0.033,-0.028

# From the supplement of paper PMC10849652
